Among all 340,000 compounds or so, about 1,000 (0.29%) were called active. A selection follows. Results with a measured potency or affinity are listed apart. A number with no mark means an inactive call. Cut-off read from the data, not from the text of the source: inconclusive = inhibition above about 27% without an active follow-up result; inactive = below that.

A short description of the test: NS1A inhibition, H1N1 influenza, cell based functional assay (AID 504329). The settings on record: percent inhibition, at 12.5 µM, active compounds read high.
For orientation: inhibition means the change of the read-out against control, counted positive when it falls. As to `Cc1cnc(-n2c(=S)[nH]c3ccccc3c2=O)s1`, the inhibition was -7.74%. The value for `O=C(NCc1cc(C(F)(F)F)ccc1F)C1CCC(=O)N(C2CC2)C1` (stereo not drawn) was -6.88%; that for `CCN1CCN(c2ccc(N)cc2)CC1` was 11.3%.

`Nc1ccc(N2CCN(c3ccc(F)cc3)CC2)cc1`: the inhibition is -1.58%.

`N#Cc1ccc(C(=O)Nc2cc(C3CC3)nn2-c2ccccc2)cc1`: the inhibition is -9.27%.

Regarding `CC[n+]1c(C)sc2c3ccsc3ccc21`, the inhibition was 2.89%. Take `Cn1c(SCC(=O)Nc2ccc(C(N)=O)cc2)nc2c(c1=O)SCC2`: the inhibition is -1.68%. In the case of `Oc1ccccc1N=Nc1ccccc1O` it was 21.9%.

For the compound `Oc1ccccc1N=N/C(=N/Nc1ccccc1O)c1ccccc1`, the inhibition was -1.57%.

With `CC(=O)NC1C(Oc2ccccc2C)OC2COC(c3ccco3)OC2C1O` (stereo not drawn), the inhibition is -4.4%. Consider `Cc1ccn(CC(=O)N2CCCC(C(=O)c3cccc4ccccc34)C2)n1` (stereo not drawn), for which the inhibition is 1.06%. In the case of `Cc1ccc(N2CC(C(=O)N3CCC(C(=O)NCCCOC(C)C)CC3)CC2=O)cc1` (stereo not drawn), the inhibition is -11.9%.

For `Cc1ccccc1OCC(=O)N/N=C/c1cccc2cccnc12`, the inhibition is 11.7%. In the case of `O=C(COc1ccc(F)cc1)N/N=C/c1cccc2cccnc12` it was -1.12%; in that of `COc1cccc(/C=N/NC(=O)COc2cccc3cccnc23)c1O`, -3.74%.

As to `COc1ccc(OCC(=O)N/N=C/c2cccc3cccnc23)cc1`, the inhibition was 27.8%. The value for `Cc1ccc(C(F)(F)F)cc1NC(N)=S` was 5.01%; that for `COc1ccc(/C=N/Nc2nncn2N)cc1Br` was 9.22%; that for `Nn1cnnc1N/N=C/c1ccc(Cl)cc1Cl` was -12.4%. Consider `Cc1ccc(N(C)S(=O)(=O)c2ccc3[nH]cc(C(=O)NCCCN4CCOCC4)c(=O)c3c2)cc1C`, for which the inhibition is 4.79%. With `Cc1cc(=O)[nH]c(N/N=C/c2ccccc2C(F)(F)F)n1`, the inhibition is -5.35%. The value for `Nc1ccc(N=Nc2ccccc2)c2ccccc12` was -3.26%; that for `Nc1ccc(N=Nc2ccccc2)c(N)n1` was 18%. The value for `COCCn1c(CN2CC(C)CC(C)C2)nc2c1c(=O)n(C)c(=O)n2C` (stereo not drawn) was 3.18%; that for `CC[n+]1c(/C=C/C=C/N(C(C)=O)c2ccccc2)sc2ccccc21` was 25.6%.

Turning to `CN(C)c1ccc(/C=C/c2cc[n+](C)cc2)cc1`, the inhibition was 7.63%. In the case of `CN(C)c1ccc(/C=C/c2nc3ccccc3s2)cc1`, the inhibition is -0.93%.

`CC[n+]1c(/C=C/N(C)c2ccccc2)sc2ccc(Cl)cc21`: the inhibition was 0.72%. As to `CCOc1nc(SCCOc2ccccc2)nc(N(C)C)n1`, the inhibition was 21.4%.

Turning to `COc1ccc(NS(=O)(=O)c2cccc(C(=O)N/N=C(\C)c3ccncc3)c2)cc1`, the inhibition is -5.23%.

Take `Cc1ccc2ccc3ccc(C)nc3c2n1`: the inhibition is -7.29%. As for `Clc1ccc2ccc3cccnc3c2n1`, the inhibition was -25.7%. The value for `Cc1ccc2cccnc2c1N` was -4.2%. In the case of `O=S1(=O)NC(=NCCc2ccccn2)c2ccccc21` it was -4.92%.

Take `Oc1c(Cl)cc(Cl)c2cccnc12`: the inhibition is -14.4%. `Clc1cc2cccnc2c2ccccc12`: the inhibition is -7.93%. The value for `O=Cc1ccc2ccc3cccnc3c2n1` was 9.05%; that for `c1cnc2c(c1)ccc1ncccc12` was -2.85%; that for `CCc1cc(C(=O)N2CCCC(N3CCN(c4cccc(C(F)(F)F)c4)CC3)C2)n(C)n1` (stereo not drawn) was -0.25%. Turning to `CCO/C=C/C(O)(CNC(=O)COc1ccccc1F)C(F)(F)F` (stereo not drawn), the inhibition is -0.96%. With `Cc1ccc(S(=O)(=O)N2CCN(S(=O)(=O)N3CCC(C)CC3)CC2)cc1C`, the inhibition was 2.71%.

On to `CC(=O)Nc1nnc(SCC(=O)N2CCc3ccccc32)s1`, for which the inhibition is -6.4%. On to `O=C(NNc1ccc(-c2csnn2)cc1)c1ccccc1C(F)(F)F`, for which the inhibition was -23.8%. As for `CC1=C(C(=O)Nc2cc(C(=O)N3CCN(c4cccc(C)c4C)CC3)ccc2C)SCCO1`, the inhibition is 8.75%. The value for `Cc1cccc(NC2=C(NC(=O)c3ccccc3)C(=O)c3ccccc3C2=O)c1` was 28.6%. The value for `CN(C1=C(NC(=O)c2ccccc2)C(=O)c2ccccc2C1=O)C1CCS(=O)(=O)C1` (stereo not drawn) was 4.18%; that for `O=C(NC1=C(Nc2ccc(Cl)cc2)C(=O)c2ccccc2C1=O)c1ccccc1` was 12.2%.

For the compound `O=C(NC1=C(Nc2ccc(F)cc2)C(=O)c2ccccc2C1=O)c1ccc(Cl)cc1`, the inhibition is -4.19%. For the compound `COc1ccc(NC(=O)CN2CCN(CC(=O)Nc3ccccc3Cl)CC2)cc1Cl`, the inhibition is 3.53%.

Consider `COc1cccc(CC(CC(=O)O)C(=O)Nc2cc(C)ccc2C)c1` (stereo not drawn), for which the inhibition was 2.74%. The value for `CN1C(=O)/C(=C2\SC(=S)N(NC(=O)c3cccnc3)C2=O)c2ccccc21` was 6.82%. In the case of `O=C(CNC(=O)c1ccco1)N/N=C/c1c[nH]c2ccccc12` it was -1%; in that of `COC(=O)C(=NNc1c(C)n(C)n(-c2ccccc2)c1=O)C(=O)OC`, -4.26%; in that of `Cc1c(NS(=O)(=O)c2ccc(Br)cc2)c(=O)n(-c2ccccc2)n1C`, -8.19%. In the case of `Cc1c(NC(C)C)c(=O)n(-c2ccccc2)n1C`, the inhibition is -3.1%. In the case of `Cc1c(NP(=O)(c2ccc(Br)cc2)c2ccc(Br)cc2)c(=O)n(-c2ccccc2)n1C` it was -4.88%; in that of `CCS(=O)(=O)Nc1c(C)n(C)n(-c2ccccc2)c1=O`, -2.8%. `Cc1c(C=C2C(=O)NC(=O)NC2=O)c(=O)n(-c2ccccc2)n1C`: the inhibition is -5.56%. Take `C=CCSC(=S)Nc1c(C)n(C)n(-c2ccccc2)c1=O`: the inhibition is -2.87%. `Cc1c(NN=C(C#N)C#N)c(=O)n(-c2ccccc2)n1C`: the inhibition is -11.5%. For `CCN(C(=O)COC(=O)CNS(=O)(=O)c1ccc2ccccc2c1)C1CCCCC1`, the inhibition is -3.12%. With `CCn1c(=O)[nH]c(=O)c2c(N)c(C(=O)c3ccccc3OC)sc21`, the inhibition is 14.2%.

With `CCC(CC)CN1CCC(CN2C(=O)C(=O)NC[C@@H]2[C@@H](C)CC)CC1`, the inhibition is -5.8%.

The values above are taken from PubChem BioAssay AID504329 (Southern Research Specialized Biocontainment Screening …, 2011).
